# Experimental data: paper PMC7862700, “An all-to-all approach to the identification of sequence-specific readers for epigenetic DNA modifications on cytosine”
# Tests used:
# Experiment in all cases: DAPPL (digital affinity profiling via proximity ligation, sequencing); 10 mM Tris-HCl pH 7.5, 50 mM NaCl, 1 mM DTT, 4% glycerol, room temperature, 30 min; GST-TFs on glutathione beads, 16-mer random dsDNA library, 0.1% formaldehyde crosslink after washing; high values mean tight binding
# FLI1 = target: T1, FLI1 (Homo sapiens, UniProt Q01543 1-452); details: protein: recombinant; tags: N-terminal GST; dsDNA, one strand shown
# T1 sequence: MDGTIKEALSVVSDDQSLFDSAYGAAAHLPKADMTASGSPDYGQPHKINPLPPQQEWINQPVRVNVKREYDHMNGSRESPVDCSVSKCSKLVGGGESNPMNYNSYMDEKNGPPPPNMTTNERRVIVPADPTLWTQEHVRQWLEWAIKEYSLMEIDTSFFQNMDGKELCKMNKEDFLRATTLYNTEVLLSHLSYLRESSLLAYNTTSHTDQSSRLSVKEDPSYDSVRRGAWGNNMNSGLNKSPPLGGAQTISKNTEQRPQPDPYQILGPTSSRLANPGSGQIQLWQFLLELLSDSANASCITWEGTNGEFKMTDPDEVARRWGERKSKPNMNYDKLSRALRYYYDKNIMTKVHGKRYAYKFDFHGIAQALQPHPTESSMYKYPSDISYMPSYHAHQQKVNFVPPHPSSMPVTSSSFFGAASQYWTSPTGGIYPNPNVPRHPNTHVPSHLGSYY
# Method in brief: (§1)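 Binding signal is defined as a hexamer's read frequency for one factor over its frequency for the tag-only sample. To obtain reads, GST-fused human transcription factors were expressed in yeast, captured on glutathione beads, barcoded with DNA and pooled with that sample. Pools met 200 nmole of a 16-mer random double-stranded DNA library in Tris/NaCl/DTT/glycerol buffer for 30 min at room temperature before washing, 0.1% formaldehyde crosslinking, proximity ligation (BsaI/T4 ligase, 1 h, 37 °C), PCR and Illumina NextSeq500 sequencing.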
# ELK1 = target: T2, ELK1 (Homo sapiens, UniProt P19419 1-428); details: protein: recombinant; tags: N-terminal GST; dsDNA, one strand shown
# T2 sequence: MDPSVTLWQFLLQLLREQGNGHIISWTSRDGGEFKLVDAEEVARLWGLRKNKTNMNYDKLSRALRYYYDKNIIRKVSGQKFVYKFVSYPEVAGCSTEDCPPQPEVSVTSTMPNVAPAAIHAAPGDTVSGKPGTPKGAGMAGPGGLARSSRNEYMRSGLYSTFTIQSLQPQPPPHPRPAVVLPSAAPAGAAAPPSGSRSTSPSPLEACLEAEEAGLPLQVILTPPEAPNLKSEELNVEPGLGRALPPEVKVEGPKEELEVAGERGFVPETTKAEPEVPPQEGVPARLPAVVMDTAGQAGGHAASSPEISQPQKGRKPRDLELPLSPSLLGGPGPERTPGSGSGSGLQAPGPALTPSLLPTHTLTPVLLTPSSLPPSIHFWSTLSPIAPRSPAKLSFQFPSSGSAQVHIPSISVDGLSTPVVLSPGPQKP
# Method in brief: as §1
# GABPA = target: T3, GABPA (Homo sapiens, UniProt Q06546 1-454); details: protein: recombinant; tags: N-terminal GST; dsDNA, one strand shown
# T3 sequence: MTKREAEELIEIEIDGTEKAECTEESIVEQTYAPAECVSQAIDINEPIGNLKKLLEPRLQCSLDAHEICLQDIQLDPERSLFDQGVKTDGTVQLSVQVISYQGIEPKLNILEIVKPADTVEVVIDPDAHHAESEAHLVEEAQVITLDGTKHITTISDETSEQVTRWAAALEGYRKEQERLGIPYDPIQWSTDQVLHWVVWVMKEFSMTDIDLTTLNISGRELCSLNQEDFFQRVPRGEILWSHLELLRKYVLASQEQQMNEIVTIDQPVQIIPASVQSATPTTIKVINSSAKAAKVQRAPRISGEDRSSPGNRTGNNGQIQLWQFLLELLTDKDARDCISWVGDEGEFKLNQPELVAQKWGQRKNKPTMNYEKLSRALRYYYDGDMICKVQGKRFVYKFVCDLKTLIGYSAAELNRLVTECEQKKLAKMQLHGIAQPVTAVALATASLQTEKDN
# Method in brief: as §1
# ERG = target: T4, ERG (Homo sapiens, UniProt P11308 1-479); details: protein: recombinant; tags: N-terminal GST; dsDNA, one strand shown
# T4 sequence: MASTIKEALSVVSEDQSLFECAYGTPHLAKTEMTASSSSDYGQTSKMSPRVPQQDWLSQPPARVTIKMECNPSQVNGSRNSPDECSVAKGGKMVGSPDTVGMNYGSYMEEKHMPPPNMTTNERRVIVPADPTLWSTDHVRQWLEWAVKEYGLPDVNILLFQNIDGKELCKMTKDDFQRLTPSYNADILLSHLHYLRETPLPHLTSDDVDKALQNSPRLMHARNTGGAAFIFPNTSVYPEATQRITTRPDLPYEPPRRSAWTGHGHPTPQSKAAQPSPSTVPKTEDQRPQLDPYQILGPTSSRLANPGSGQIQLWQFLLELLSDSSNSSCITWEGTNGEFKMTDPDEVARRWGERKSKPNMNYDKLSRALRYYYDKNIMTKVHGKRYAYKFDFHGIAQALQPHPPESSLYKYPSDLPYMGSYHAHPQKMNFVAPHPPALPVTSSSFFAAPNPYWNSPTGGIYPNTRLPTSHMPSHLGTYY
# Method in brief: as §1
# ELF1 = ELF1 (Homo sapiens, UniProt P32519 1-619); details: protein: recombinant; tags: N-terminal GST; dsDNA, one strand shown
# Method in brief: as §1
# EHF = target: T5, EHF (Homo sapiens, UniProt Q9NZC4 1-300); details: protein: recombinant; tags: N-terminal GST; dsDNA, one strand shown
# T5 sequence: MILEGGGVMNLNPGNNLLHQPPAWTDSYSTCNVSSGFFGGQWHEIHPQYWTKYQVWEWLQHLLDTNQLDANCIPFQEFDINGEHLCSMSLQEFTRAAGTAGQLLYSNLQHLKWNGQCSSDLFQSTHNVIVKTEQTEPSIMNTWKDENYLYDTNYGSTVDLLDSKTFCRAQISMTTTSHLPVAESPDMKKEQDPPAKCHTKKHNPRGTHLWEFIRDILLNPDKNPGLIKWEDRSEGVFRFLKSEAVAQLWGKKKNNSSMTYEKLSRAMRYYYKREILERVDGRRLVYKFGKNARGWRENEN
# Method in brief: as §1
# SPI1 = SPI1 (Homo sapiens, UniProt P17947 1-270); details: protein: recombinant; tags: N-terminal GST; dsDNA, one strand shown
# Method in brief: as §1
# SPIB = SPIB (Homo sapiens, UniProt Q01892 1-262); details: protein: recombinant; tags: N-terminal GST; dsDNA, one strand shown
# Method in brief: as §1
# ELK3 = target: T6, ELK3 (Homo sapiens, UniProt P41970 1-407); details: protein: recombinant; tags: N-terminal GST; dsDNA, one strand shown
# T6 sequence: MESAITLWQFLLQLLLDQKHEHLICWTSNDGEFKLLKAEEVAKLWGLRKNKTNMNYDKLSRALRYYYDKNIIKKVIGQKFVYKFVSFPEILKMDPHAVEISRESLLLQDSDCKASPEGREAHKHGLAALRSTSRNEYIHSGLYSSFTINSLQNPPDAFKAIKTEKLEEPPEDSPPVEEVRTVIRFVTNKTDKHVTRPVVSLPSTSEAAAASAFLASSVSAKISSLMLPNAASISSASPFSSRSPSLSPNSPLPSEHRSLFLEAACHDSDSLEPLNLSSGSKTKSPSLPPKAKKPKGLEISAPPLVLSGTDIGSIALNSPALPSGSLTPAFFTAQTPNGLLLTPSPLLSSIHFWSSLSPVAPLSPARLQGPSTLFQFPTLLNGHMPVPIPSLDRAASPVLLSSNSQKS
# Method in brief: as §1
# FEV = target: T7, FEV (Homo sapiens, UniProt Q99581 1-238); details: protein: recombinant; tags: N-terminal GST; dsDNA, one strand shown
# T7 sequence: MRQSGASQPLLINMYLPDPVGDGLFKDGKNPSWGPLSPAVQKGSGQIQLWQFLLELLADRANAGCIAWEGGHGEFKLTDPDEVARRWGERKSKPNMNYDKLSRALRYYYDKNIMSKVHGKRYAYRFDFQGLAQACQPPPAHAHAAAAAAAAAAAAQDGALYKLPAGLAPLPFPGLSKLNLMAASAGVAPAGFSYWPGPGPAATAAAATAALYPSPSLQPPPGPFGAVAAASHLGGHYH
# Method in brief: as §1
# ETV5 = ETV5 (Homo sapiens, UniProt P41161 1-510); details: protein: recombinant; tags: N-terminal GST; dsDNA, one strand shown
# Method in brief: as §1
# HSF1 = HSF1 (Homo sapiens, UniProt Q00613 1-529); details: protein: recombinant; tags: N-terminal GST; chain copies: 3; dsDNA, one strand shown
# Method in brief: as §1
# SPIC = target: T8, SPIC (Homo sapiens, UniProt Q8N5J4 1-248); details: protein: recombinant; tags: N-terminal GST; dsDNA, one strand shown
# T8 sequence: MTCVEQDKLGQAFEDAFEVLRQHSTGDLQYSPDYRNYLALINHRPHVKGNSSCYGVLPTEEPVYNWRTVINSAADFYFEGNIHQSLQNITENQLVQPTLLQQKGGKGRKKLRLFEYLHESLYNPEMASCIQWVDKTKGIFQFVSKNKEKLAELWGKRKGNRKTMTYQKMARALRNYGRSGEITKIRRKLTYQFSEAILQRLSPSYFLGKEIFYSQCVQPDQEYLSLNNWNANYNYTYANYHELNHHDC
# Method in brief: as §1
# ELF4 = ELF4 (Homo sapiens, UniProt Q99607 1-663); details: protein: recombinant; tags: N-terminal GST; dsDNA, one strand shown
# Method in brief: as §1
# ELK4 = target: T9, ELK4 (Homo sapiens, UniProt P28324-2 1-405); details: protein: recombinant; tags: N-terminal GST; dsDNA, one strand shown
# T9 sequence: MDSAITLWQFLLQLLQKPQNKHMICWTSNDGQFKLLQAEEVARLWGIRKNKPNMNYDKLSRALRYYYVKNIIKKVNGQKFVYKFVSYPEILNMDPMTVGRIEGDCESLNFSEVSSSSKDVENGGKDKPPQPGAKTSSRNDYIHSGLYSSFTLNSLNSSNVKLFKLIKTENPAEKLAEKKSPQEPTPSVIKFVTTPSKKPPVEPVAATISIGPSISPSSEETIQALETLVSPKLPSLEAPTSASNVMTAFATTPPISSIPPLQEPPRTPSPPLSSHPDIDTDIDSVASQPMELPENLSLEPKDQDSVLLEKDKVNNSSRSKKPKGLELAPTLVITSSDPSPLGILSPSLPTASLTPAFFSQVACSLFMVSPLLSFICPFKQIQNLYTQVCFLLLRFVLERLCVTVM
# Method in brief: as §1
# ETV2 = target: T10, ETV2 (Homo sapiens, UniProt O00321 1-342); details: protein: recombinant; tags: N-terminal GST; dsDNA, one strand shown
# T10 sequence: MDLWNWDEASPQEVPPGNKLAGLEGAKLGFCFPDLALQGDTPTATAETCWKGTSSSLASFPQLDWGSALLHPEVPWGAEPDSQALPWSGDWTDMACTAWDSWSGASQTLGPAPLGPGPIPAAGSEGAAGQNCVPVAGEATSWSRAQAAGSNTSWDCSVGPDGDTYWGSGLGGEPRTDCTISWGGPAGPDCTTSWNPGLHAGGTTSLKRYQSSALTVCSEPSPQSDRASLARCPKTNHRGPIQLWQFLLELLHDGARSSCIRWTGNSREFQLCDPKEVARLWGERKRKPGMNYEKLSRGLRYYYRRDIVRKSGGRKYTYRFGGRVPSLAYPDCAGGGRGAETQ
# Method in brief: as §1
# ELF3 = target: T11, ELF3 (Homo sapiens, UniProt P78545 1-371); details: protein: recombinant; tags: N-terminal GST; dsDNA, one strand shown
# T11 sequence: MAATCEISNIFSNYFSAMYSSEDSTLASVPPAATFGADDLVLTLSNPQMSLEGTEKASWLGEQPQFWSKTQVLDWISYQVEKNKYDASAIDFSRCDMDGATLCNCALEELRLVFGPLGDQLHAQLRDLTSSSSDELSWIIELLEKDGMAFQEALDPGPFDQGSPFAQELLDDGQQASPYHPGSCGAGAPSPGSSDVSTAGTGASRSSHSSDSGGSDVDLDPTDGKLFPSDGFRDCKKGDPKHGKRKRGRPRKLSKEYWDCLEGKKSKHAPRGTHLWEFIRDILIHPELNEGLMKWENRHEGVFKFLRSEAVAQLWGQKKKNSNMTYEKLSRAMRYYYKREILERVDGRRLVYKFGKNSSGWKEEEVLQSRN
# Method in brief: as §1
# CRX = CRX (Homo sapiens, UniProt O43186 1-299); details: protein: recombinant; tags: N-terminal GST; dsDNA, one strand shown
# Method in brief: as §1
# ETV1 = ETV1 (Homo sapiens, UniProt P50549 1-477); details: protein: recombinant; tags: N-terminal GST; dsDNA, one strand shown
# Method in brief: as §1
# ELF1, sequence (P32519 whole entry): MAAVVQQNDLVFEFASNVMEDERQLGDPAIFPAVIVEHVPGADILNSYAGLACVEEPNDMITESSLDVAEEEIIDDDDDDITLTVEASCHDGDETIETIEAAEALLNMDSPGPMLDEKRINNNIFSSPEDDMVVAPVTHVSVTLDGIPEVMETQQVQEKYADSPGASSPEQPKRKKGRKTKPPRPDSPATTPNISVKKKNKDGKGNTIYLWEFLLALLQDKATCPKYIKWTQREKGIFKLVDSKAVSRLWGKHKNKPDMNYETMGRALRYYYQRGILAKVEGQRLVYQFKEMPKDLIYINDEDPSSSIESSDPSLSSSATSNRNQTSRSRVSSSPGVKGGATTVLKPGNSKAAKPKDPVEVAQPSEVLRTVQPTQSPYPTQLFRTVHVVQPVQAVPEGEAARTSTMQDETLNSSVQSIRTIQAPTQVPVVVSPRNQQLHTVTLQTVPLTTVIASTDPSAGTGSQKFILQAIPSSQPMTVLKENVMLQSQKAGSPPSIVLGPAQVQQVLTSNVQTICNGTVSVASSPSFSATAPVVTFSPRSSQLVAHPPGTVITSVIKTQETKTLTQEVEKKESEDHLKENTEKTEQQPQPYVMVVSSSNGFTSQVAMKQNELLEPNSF
# ETV5, sequence (P41161 whole entry): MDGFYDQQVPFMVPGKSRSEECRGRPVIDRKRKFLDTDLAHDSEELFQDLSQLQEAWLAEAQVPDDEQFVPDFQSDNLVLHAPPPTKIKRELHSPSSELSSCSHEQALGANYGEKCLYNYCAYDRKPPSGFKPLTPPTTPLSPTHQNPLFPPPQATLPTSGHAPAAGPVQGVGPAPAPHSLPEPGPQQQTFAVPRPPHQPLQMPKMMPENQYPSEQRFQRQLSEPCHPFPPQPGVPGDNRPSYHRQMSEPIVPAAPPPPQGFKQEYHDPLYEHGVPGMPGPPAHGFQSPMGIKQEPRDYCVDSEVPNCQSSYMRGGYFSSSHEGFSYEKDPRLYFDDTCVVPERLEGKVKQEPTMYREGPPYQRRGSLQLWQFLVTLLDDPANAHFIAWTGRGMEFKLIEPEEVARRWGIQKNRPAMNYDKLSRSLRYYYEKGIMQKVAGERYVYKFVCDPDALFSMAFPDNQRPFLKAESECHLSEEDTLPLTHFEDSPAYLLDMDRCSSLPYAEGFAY
# HSF1, sequence (Q00613 whole entry): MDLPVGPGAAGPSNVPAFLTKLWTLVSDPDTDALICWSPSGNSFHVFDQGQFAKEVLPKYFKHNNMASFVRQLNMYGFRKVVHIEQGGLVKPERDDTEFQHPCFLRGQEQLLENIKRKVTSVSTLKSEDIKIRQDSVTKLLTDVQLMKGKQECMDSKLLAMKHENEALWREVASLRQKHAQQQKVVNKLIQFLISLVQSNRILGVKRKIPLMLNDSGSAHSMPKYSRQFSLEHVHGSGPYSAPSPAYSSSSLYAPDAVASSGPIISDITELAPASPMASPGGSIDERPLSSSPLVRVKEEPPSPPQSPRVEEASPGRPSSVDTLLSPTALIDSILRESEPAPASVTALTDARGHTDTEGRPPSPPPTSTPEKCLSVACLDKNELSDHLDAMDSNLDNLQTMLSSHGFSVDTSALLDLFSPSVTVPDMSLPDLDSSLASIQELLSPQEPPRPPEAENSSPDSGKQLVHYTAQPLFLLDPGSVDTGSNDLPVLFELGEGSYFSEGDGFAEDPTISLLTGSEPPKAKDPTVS
# ETV1, sequence (P50549 whole entry): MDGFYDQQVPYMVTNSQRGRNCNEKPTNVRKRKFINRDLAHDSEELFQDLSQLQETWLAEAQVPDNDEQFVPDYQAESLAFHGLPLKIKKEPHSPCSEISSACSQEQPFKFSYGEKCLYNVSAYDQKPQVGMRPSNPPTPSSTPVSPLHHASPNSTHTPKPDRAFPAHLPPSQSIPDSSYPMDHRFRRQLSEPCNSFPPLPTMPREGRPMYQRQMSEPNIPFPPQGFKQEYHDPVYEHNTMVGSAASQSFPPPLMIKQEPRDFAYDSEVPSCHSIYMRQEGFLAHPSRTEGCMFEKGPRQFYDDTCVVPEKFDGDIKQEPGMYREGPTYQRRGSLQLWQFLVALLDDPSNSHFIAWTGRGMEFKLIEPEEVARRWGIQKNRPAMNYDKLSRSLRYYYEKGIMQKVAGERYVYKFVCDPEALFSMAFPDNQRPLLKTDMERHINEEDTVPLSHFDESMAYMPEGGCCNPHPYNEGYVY
# CRX, sequence (O43186 whole entry): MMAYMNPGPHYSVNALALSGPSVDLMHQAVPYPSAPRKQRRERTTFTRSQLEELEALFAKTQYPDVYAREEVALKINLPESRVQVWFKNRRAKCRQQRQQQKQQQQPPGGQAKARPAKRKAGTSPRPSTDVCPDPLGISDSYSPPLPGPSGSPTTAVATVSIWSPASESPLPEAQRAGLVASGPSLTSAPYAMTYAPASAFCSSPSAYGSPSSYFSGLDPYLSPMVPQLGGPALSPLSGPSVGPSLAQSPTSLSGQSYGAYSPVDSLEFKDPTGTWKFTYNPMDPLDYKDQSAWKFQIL
# ELF4, sequence (Q99607 whole entry): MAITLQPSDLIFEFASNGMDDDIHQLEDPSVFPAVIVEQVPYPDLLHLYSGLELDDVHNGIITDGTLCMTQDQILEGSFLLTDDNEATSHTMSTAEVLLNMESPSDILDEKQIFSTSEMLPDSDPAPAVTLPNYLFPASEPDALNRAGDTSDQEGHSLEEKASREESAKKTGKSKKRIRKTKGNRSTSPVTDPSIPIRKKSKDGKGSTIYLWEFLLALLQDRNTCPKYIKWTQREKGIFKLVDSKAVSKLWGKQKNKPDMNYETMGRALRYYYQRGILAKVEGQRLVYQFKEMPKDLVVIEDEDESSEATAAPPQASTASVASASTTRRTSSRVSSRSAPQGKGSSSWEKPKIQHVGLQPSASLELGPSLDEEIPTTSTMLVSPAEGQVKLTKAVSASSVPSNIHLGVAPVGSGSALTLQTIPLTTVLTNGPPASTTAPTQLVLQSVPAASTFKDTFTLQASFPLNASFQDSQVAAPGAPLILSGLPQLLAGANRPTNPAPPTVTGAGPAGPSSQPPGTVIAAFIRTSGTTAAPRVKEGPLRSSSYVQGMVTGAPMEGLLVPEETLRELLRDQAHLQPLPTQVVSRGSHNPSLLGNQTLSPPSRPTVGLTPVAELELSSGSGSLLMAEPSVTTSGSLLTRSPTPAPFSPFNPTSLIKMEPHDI
# SPIB, sequence (Q01892 whole entry): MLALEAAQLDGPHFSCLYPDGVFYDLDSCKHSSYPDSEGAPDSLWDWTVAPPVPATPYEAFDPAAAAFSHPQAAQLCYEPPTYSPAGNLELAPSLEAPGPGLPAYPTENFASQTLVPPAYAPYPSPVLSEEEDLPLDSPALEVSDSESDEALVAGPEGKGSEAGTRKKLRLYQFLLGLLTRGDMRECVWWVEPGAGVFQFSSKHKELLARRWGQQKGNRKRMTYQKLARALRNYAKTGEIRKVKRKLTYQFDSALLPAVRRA
sequence,measurement,setting,value
TGCTAA,binding signal,FLI1,"1.24 fold enrichment (6-mer frequency, TF over GST control)"
same,binding signal,ELK1,"1.37 fold enrichment (6-mer frequency, TF over GST control)"
same,binding signal,GABPA,"1.18 fold enrichment (6-mer frequency, TF over GST control)"
same,binding signal,ERG,"1.23 fold enrichment (6-mer frequency, TF over GST control)"
same,binding signal,ELF1,"1.22 fold enrichment (6-mer frequency, TF over GST control)"
same,binding signal,EHF,"1.27 fold enrichment (6-mer frequency, TF over GST control)"
same,binding signal,SPI1,"1.34 fold enrichment (6-mer frequency, TF over GST control)"
same,binding signal,SPIB,"1.28 fold enrichment (6-mer frequency, TF over GST control)"
same,binding signal,ELK3,"1.29 fold enrichment (6-mer frequency, TF over GST control)"
same,binding signal,FEV,"1.29 fold enrichment (6-mer frequency, TF over GST control)"
same,binding signal,ETV5,"1.29 fold enrichment (6-mer frequency, TF over GST control)"
same,binding signal,HSF1,"1.32 fold enrichment (6-mer frequency, TF over GST control)"
same,binding signal,SPIC,"1.26 fold enrichment (6-mer frequency, TF over GST control)"
same,binding signal,ELF4,"1.28 fold enrichment (6-mer frequency, TF over GST control)"
same,binding signal,ELK4,"1.42 fold enrichment (6-mer frequency, TF over GST control)"
same,binding signal,ETV2,"1.24 fold enrichment (6-mer frequency, TF over GST control)"
same,binding signal,ELF3,"1.15 fold enrichment (6-mer frequency, TF over GST control)"
same,binding signal,CRX,"1.8 fold enrichment (6-mer frequency, TF over GST control)"
same,binding signal,ETV1,"1.39 fold enrichment (6-mer frequency, TF over GST control)"
